From PubChem BioAssay (NCI)
This is part of a sample that, as a whole, favours compounds with a hit. Of some 83,000 tested, about 20% had one in any assay.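 Cell lines were cultured in 96-well plates, exposed to a single compound concentration, and assessed for percent growth 48 hours later.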 Values without a mark were called inactive. Activity calls are given as the source filed them. Rule for the calls: active = growth percent below 10; inactive = the rest.

Each compound was assayed on SF-268 CNS (assay: NCI-60 one-dose screen, 48 h (100 = growth as untreated, 0 = no growth, -100 = all killed)). Conditions: 10 µM unless noted.

| Compound | growth |
| --- | --- |
| CC(=O)Nc1ccc2c(c1)Cc1c(F)cccc1-2 | 83.7% |
| COc1ccc(-c2cncnc2N)cc1OC | 103% |
| CN(C)c1ccc2cc(-c3ccc(Cl)c(Cl)c3)c(N)nc2c1 | 50.1% |
| O=C(Nc1ccccn1)[C@H](O)[C@@H](O)C(=O)N1CCOCC1 | 106% |
| O=C(NC(=S)Nc1ccc(-c2nc3ccccc3[nH]2)cc1)c1ccc2ccccc2c1 | 51% |
| CCCCCCN(CCCCCC)CC(O)c1cccc2ccc(Cl)cc12 (centres undefined) | 121% |
| Cc1ccc(S(=O)(=O)N(CC[C@@H]2C[C@H]2c2cc3ccccc3o2)C(=O)NC2CCCCC2)cc1 | 98.8% |
| Clc1ccc2[nH]c3c(NCCCN4CCOCC4)ncnc3c2c1 | 99.6% |
| Fc1ccc(Nc2ccc3cc(OCCCN4CCOCC4)ccc3n2)cc1F | 59.3% |
| CNC(=O)NCC1OC(n2cnc3c(NC(=O)Nc4ccccc4)ncnc32)C2OC(C)(C)OC12 (centres undefined) | 91.3% |
| CCN(CC)CCOC(=O)Nc1ccccc1Cl | 102% |
| N=C(N)c1ccc(-c2ccc(-c3ccc(Cl)c(Cl)c3)o2)cc1 | 73.1% |
| Cc1[nH]c(-c2nc3ccccc3[nH]2)c(C)c1C(=O)N1CCc2sccc2C1 | 97.3% |
| CC(C)(C)c1ccc(C(=O)Nc2sc3c(c2C(N)=O)CCC(=O)C3)cc1 | -2.29% (active) |
| Cc1nc(Nc2ccccn2)sc1C(=O)/C=C/c1ccc(Br)cc1 | 78.8% |
| C/C(=N\NC(=O)Cn1c(-c2ccc(S(C)(=O)=O)cc2)nc2cc(Cl)ccc21)c1ccc(Cl)cc1 | 72.4% |
| CCOC(=O)c1c(C)[nH]c(C(=O)CCC(=O)OC)c1C | 98.3% |
| C=C1C(=O)O[C@H]2[C@H]1CC/C(COC(=O)NCc1ccc(Cn3c(=O)sn(CCCCl)c3=O)cc1)=C\CC[C@@]1(C)O[C@@H]21 | 44.5% |
| COc1cc(C2C=C(c3cccc(NC(C)=O)c3)Nc3ncnn32)cc(OC)c1OC (centres undefined) | 36.9% |
| O=C(Oc1ccc[nH]c1=O)c1cc([N+](=O)[O-])cc([N+](=O)[O-])c1 | 116% |

| Compound | growth |
| --- | --- |
| COc1ccc(Oc2nc(Nc3ccc(N4CCOCC4)nc3)ncc2NC(=O)c2cc(OC)cc(OC)c2)cc1 | 82.2% |
| COC(=O)c1ccc2oc(NC(=O)c3ccc(N4CCOCC4)c([N+](=O)[O-])c3)nc2c1 | 97.4% |
| O=C1Nc2ccccc2/C1=N/N=C/c1ccc(OC2OC(CO)C(O)C(O)C2O)cc1 (centres undefined) | 102% |
| C=CC(=O)Nc1cccc(C)c1Nc1cc(-c2cccnc2Cc2c(C)c(OC)cc(OC)c2C)ncn1 | 6.81% (active) |
| OC(COc1cccc2ccccc12)CN1CCN(c2ccccc2)CC1 (centres undefined) | 103% |
| CC(=O)Nc1cccc(C2=CC(c3ccc(C)cc3)n3ncnc3N2)c1 (centres undefined) | 94% |
| O=C(CC12CC3CC(CC(C3)C1)C2)NCCOCCOCCNC(=O)c1cc2c(o1)C(=O)c1ccccc1C2=O | -16.4% (active) |
| N=C(N)c1ccc(-c2ccc(/C=C/c3ccccc3)s2)cc1 | 60.7% |
| CNC1(C#N)CCN(Cc2ccccc2)CC1 | 100% |
| O=C(/C=C/C12c3ccccc3C(c3ccccc31)C1C(=O)N(c3ccccc3)C(=O)C12)c1ccc(Cl)cc1 (centres undefined) | 43% |
| CCNCCNc1cc(-c2ccc(Cl)cc2)c(C#N)c2nc3ccccc3n12 | -12.6% (active) |
| CN(C)c1ccc2cc(-c3ccccc3F)c(N)nc2c1 | 45.1% |
| O=C1Nc2ccccc2/C1=N/N=C/c1c[nH]c2ccccc12 | 65.1% |
| COc1ccc(/C=C(\C#N)n2nnc3ccccc32)cc1 | 21.3% |
| N#Cc1c(Oc2ccc([N+](=O)[O-])cc2)nc2sc3cc(Cl)ccc3n2c1=N | 64.9% |
| O=C(NCCOCCOCCOCCNC(=O)c1cc2c(o1)C(=O)c1ccccc1C2=O)NC12CC3CC(CC(C3)C1)C2 | -5.16% (active) |
| O=C(Oc1ccc([N+](=O)[O-])cc1)c1ccc(CBr)cc1 | 100% |
| CCn1c(Sc2nnc(NC(=O)CCN3CCCC3)s2)nc2c1c(=O)n(C)c(=O)n2C | 102% |
| CC(=[N-])N1CCC[C@@H](Nc2c3ccccc3nc3ccccc23)C1.[Cl][Pt].[NH-]CCC[NH-] | 62.3% |
